Assay results reported in PubChem BioAssay (EPA / NIEHS).
Inconclusive results are not listed. The source holds several records for some structures; these can differ, active in one and inactive in another. Active and inactive are the calls of the source. How the source made its calls: active means hit-call score of the fitted dose curve at least 0.9, where 1 is the maximum; inconclusive means response in the unintended direction; inactive means score below 0.9.

Assay: ATG_M_19_TRANS: Attagene TRANS-FACTORIAL HepG2 Assay for M19 Transcription Factor (Internal Marker) (AID 2282974)
Conditions: HepG2 Attagene TRANS-FACTORIAL M19 internal marker reporter
Protocol: ATG_TRANS is a cell-based, multiplexed-readout assay that uses HepG2, a human liver cell line, with measurements taken at 24 hours after chemical dosing in a 24-well plate.ATG_M_19_TRANS is one of 30 assay component(s) measured or calculated from the ATG_TRANS assay. It is designed to make measurements of mRNA induction, a form of inducible reporter, as detected with fluorescence intensity signals by Reverse transcription polymerase chain reaction (RT-PCR) and Capillary electrophoresis technology.Data from the assay component ATG_M_19_TRANS was analyzed into 1 assay endpoint. This assay endpoint, ATG_M_19_TRANS, was analyzed in the positive analysis fitting direction relative to DMSO as the negative control and baseline of activity. Using a type of inducible reporter, measures of mRNA for gain-of-signal activity can be used to understand the background control at the transcription factor-level as they relate to the gene . Furthermore, this assay endpoint can be referred to as a secondary readout, because this assay has produced multiple assay endpoints where this one serves a background control function. To generalize the intended target to other relatable targets, this assay endpoint is annotated to the background measurement intended target family, where the subfamily is internal marker.
Human liver HepG2 cells are transiently transfected with multiple reporter transcription units (MRTUs) in 6-well plates using FuGene 6 reagent (Roche; 3 ml FuGene/1 mg DNA). The MRTU constructs are regulated by a cis-regulating element (promoter). […] A major difference between the CIS and TRANS system is that in CIS activities of endogenous TFs are measured, whereas the TRANS assay evaluates changes in activities of exogenous, chimeric NR-Gal4 proteins. […] At the end of 24 hour incubation, total RNA was isolated using TriZol reagent (Invitrogen). The isolated RNA is then reverse-transcribed using oligo(dT) primer and Mo-MLV reverse transcriptase (Invitrogen) with DNAse I (Ambion) treatment for 30 min. The one-tenth of the produced cDNA was amplified by PCR using Taq DNA polymerase (Invitrogen) and two reporter sequence-specific primers. The PCR products were fluorescently labeled by primer extension with 6-arboxyfluorescein (6-FAM) 5'-labeled reporter sequence-specific primer (2 min at 95 C, 20 s at 68 C and 10 min at 72 C) and these products were digested with 5U of HpaI (New England Biolabs) for 2h at 37 C. The fragments were purified using Qiaquick PCR columns (Qiagen), analyzed on an ABI 3130xL genetic analyzer (Applied Biosystems) with peak positions identified by using a set of X-rhodamine (ROX)-labeled MapMarker1000 molecular weight standards (BioVentures). The raw capillary electrophoresis data was processed using Attagraph software (Attagene).

outcome, inactive:
COC(=O)C(F)(F)C(F)(F)C(F)(F)C(F)(F)C(F)(F)F, FC(F)=C(F)C(F)(F)C(F)(F)C(F)(F)C(F)F, O=C(O)C(=O)O, CCOC=C(C(=O)OCC)C(=O)OCC, CC(=O)Nc1ccc(S(N)(=O)=O)cc1, O=C(O)CCC(F)(F)C(F)(F)C(F)(F)C(F)(F)C(F)(F)C(F)(F)F, O=c1cc(-c2ccccc2)oc2ccc3ccccc3c12, CN(Cc1cnc2nc(N)nc(N)c2n1)c1ccc(C(=O)N[C@@H](CCC(=O)O)C(=O)O)cc1, Nc1ccc(O)c(C(=O)O)c1, O=C1Cc2ccccc2N1c1c(Cl)cccc1Cl, Cc1cncc(C)c1, Nc1cc(Cl)c(-c2cc(Cl)c(N)cc2Cl)cc1Cl, COC(=O)C(F)(F)C(F)(F)C(F)(F)F, O=C(NO)c1ccccc1, O=C(c1ccccc1)c1ccccc1, CCCCCCCCCCCC[N+](C)(C)Cc1ccccc1, O=C(OC(=O)C(F)(F)C(F)(F)F)C(F)(F)C(F)(F)F, Cc1cccc2c1ccc1ccccc12, COC1=CC(=O)C[C@@H](C)[C@]12Oc1c(Cl)c(OC)cc(OC)c1C2=O, Cc1[nH]nc2c1N=C(c1ccccc1Cl)c1cc([N+](=O)[O-])ccc1N2, CC(C)[C@@H]1CC[C@@H](C)C[C@H]1O, CCCCC(CC)C(=O)OCCOCCOCCOCCOC(=O)C(CC)CCCC (stereo not given), Cc1ccc(C(=O)c2ccccc2)cc1, NNc1nc(-c2ccc([N+](=O)[O-])cc2)cs1, OCC(CO)(CBr)CBr, CC1=NN(c2ccccc2)C(=O)C1, CCCCC(CC)C(=O)O (stereo not given), CCC(=O)C=Cc1ccc(OC)cc1, O=S(=O)(O)C(F)(F)C(F)(F)C(F)(F)C(F)(F)C(F)(F)C(F)(F)C(F)(F)C(F)(F)C(F)(F)C(F)(F)F, NCc1cccc(CN)c1, COC(=O)CC(C(C)=O)C(=O)OC (stereo not given), CC(C)(C)c1ccc(O)c(O)c1, O=P(O)(O)CCC(F)(F)C(F)(F)C(F)(F)C(F)(F)C(F)(F)C(F)(F)F, CC(C)(C)C1CCCCC1O (stereo not given), O=C(C=C(O)C(F)(F)F)C(F)(F)F, Cc1ccc(N=Nc2c(O)ccc3ccccc23)c(C)c1, Cc1ccc2ccc3ccc(C)cc3c2c1, CCc1cccc(CC)c1N(COC)C(=O)CS(=O)(=O)O, O=C1OC(=O)c2cc(-c3ccc4c(c3)C(=O)OC4=O)ccc21

AC50, active:
CCCCCCCCCCCC[N+](C)(C)Cc1ccccc1 168 µM
